The nature of test [1]: antimalarial activity against Dd2 strain (AID 2302;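 active = growth inhibition above 50% at the single 2 µM test dose, taken to imply half-maximal potency below 2 µM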;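 also: 0% = DMSO untreated growth and 100% = chloroquine plus artemisinin killed control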). Conditions: P. falciparum Dd2 in RBCs, LDH growth readout, 72 h; at 2 µM; hits give high values.
The nature of test [2]: human hepatoma cell viability loss – ATP luminescence, cytotoxicity control for P. falciparum antimalarial project, primary screen (AID 2303;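 active = inhibition above 50%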;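 also: 0% = DMSO wells and 100% = digitonin-killed cells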). Conditions: HepG2 viability, 24-48 h, at 10 µM, hits give high values.
For test [3], the target named is L-lactate dehydrogenase (Plasmodium falciparum (isolate CDC / Honduras)) (UniProt Q27743). Nature of the test: PfLDH activity inhibition – cell lysate, 3D7 strain, counter-screen for P. falciparum growth inhibition project (AID 2304).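 Also: 0% = vehicle and 100% = reference inhibitor.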 Conditions: P. falciparum 3D7 crude extract, LDH APAD/NBT absorbance; at 2 µM; hits give high values. (The purpose of a counterscreen is to sort out artefacts and off-target activity.)
Sequence of L-lactate dehydrogenase (Plasmodium falciparum (isolate CDC / Honduras)) (Q27743 whole entry, looked up): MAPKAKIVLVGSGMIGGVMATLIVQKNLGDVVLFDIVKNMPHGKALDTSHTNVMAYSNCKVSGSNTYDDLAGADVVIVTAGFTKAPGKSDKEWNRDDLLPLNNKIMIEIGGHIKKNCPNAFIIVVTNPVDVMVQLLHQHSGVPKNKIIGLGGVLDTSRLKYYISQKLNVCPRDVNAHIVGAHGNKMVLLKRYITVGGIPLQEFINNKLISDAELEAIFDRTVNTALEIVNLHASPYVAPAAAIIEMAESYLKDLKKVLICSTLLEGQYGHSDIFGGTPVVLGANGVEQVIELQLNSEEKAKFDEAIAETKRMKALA

Test [4] can be described thus: inhibition of 3D7 malaria parasite growth – strain 3D7 (AID 2306).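 Also: 0% = DMSO wells and 100% = chloroquine plus artemisinin control wells.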 Conditions: P. falciparum 3D7 erythrocytic growth, LDH absorbance, 72 h; at 2 µM; hits give high values.
Test [5] deals with Calcium-dependent protein kinase 1 (Plasmodium falciparum (isolate 3D7)) (UniProt P62344). Nature of the test: PfCDPK1 kinase inhibitors, biochemical, TCAMS library (AID 1159585; cut-off not given, nearly all actives have IC50 up to about 0.98 µM;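 also: inhibitors leave more ATP so luminescence rises with inhibition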). Conditions: recombinant PfCDPK1, Kinase-Glo ATP depletion luminescence.
Sequence of Calcium-dependent protein kinase 1 (Plasmodium falciparum (isolate 3D7)) (P62344 whole entry, looked up): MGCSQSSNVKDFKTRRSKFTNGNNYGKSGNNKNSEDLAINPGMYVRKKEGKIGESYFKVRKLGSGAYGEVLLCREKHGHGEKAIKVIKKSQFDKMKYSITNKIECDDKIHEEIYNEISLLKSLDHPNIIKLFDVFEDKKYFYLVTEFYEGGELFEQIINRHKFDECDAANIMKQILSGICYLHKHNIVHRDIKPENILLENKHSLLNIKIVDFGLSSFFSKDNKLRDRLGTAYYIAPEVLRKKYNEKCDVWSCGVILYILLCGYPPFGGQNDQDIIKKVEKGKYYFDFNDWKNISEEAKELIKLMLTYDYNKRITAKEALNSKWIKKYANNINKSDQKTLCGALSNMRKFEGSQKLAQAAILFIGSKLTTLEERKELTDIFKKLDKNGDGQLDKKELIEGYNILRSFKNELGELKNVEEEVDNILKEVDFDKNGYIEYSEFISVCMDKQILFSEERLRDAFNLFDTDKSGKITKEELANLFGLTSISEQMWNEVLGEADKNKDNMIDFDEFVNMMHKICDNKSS
Test [6] concerns the target Plasmodium falciparum protein kinase 6 (PK6, PF3D7_1337100) (UniProt Q8IDW1). Nature of the test: PfPK6 kinase inhibitors, biochemical, TCAMS library (AID 1159586). Conditions: recombinant PfPK6, Kinase-Glo ATP depletion luminescence. On the technique in general: In Kinase-Glo more light means more ATP remaining.
For test [7], the target named is Protein kinase 7 (PK7), Plasmodium falciparum 3D7 (PF3D7_0213400) (UniProt Q7YTF7). Briefly: inhibition of Plasmodium PK7 catalytic activity – biochemical, TCAMS antimalarial set, Kinase-Glo luminescence (AID 1159587). Conditions: recombinant PfPK7, Kinase-Glo ATP depletion luminescence.
Sequence of Protein kinase 7 (PK7), Plasmodium falciparum 3D7 (PF3D7_0213400) (Q7YTF7 1-343): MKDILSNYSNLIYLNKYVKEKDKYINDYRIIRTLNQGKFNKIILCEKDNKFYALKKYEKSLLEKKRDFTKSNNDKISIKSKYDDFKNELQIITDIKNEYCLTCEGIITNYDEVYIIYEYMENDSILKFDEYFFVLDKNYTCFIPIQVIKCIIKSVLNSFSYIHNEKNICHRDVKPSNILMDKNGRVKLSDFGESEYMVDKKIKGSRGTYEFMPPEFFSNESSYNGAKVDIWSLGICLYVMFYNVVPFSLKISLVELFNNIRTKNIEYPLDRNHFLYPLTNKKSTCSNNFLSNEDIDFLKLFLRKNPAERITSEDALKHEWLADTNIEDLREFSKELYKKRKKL
For test [8], the target named is Calcium-dependent protein kinase 4 (Plasmodium falciparum (isolate 3D7)) (UniProt Q8IBS5). Briefly: PfCDPK4 kinase inhibitors, biochemical, TCAMS library (AID 1159588; cut-off not given, nearly all actives have IC50 up to about 0.91 µM). Conditions: recombinant PfCDPK4, Kinase-Glo ATP depletion luminescence.
Sequence of Calcium-dependent protein kinase 4 (Plasmodium falciparum (isolate 3D7)) (Q8IBS5 whole entry, looked up): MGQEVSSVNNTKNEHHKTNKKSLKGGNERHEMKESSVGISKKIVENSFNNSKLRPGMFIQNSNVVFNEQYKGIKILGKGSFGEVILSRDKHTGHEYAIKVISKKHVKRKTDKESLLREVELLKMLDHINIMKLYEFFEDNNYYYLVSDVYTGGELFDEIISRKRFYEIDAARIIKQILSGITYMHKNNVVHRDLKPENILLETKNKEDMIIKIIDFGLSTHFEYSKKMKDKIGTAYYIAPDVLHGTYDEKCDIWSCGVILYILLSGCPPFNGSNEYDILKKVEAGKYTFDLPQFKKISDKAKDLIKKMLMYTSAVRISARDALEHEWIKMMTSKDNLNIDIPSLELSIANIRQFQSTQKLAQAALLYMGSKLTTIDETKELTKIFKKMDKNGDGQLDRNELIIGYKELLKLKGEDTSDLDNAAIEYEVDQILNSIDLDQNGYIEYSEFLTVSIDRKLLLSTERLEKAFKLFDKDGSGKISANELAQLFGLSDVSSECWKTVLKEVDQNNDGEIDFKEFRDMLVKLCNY

By inhibition is commonly meant the drop in the measured response relative to a control, in per cent.

Values without a mark were called inactive. For some of these results: Results with a measured potency or affinity are listed apart. Calls of active or inactive are those of the source. Unless noted, no rule for the calls is given here.

Sequence of Plasmodium falciparum protein kinase 6 (PK6, PF3D7_1337100) (Q8IDW1 1-305): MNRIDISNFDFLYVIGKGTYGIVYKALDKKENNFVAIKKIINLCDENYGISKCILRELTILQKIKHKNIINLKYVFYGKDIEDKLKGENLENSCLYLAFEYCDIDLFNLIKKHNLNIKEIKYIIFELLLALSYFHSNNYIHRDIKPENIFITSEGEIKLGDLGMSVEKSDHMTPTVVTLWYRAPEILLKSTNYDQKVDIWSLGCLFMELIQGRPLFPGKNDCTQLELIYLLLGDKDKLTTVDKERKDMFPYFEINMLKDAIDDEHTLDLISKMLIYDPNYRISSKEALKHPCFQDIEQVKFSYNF

As to `COc1ccc(-n2ncc(C(=O)N3CCC4(C3)C(=O)N(c3ccccc3)c3ccccc34)c2C)cc1` (stereo not given), the figures for the growth inhibition in test [1] and in test [4] were 91% (active) and 88% (active), respectively. Further, the values for the inhibition in test [2] and in test [3] were 45% and 0%, respectively. Further, the result in test [5], in test [6], in test [7] and in test [8] was inactive.
`CCCOc1cc(Cc2cnc(N)nc2N)cc(OC)c1OC`: the results for the growth inhibition in test [1] and in test [4] were 1% and 85% (active), respectively. Further, the figures for the inhibition in test [2] and in test [3] were 21% and 8%, respectively. The outcome in test [5], in test [6], in test [7] and in test [8] was inactive.
Regarding `O=C(N[C@@H](Cc1ccccc1)C(=O)NCc1cccc2ccccc12)c1ccc(O)c(-c2ccc(Cl)c(Cl)c2)c1`, the growth inhibition is 97% (active) in test [1] and 101% (active) in test [4]. Besides, the inhibition in test [2] is -6%; in test [3] it was 4%. Moreover, the outcome in test [5], in test [6], in test [7] and in test [8] was inactive.
As to `Nc1nccc2ccc(-c3cccc(OCc4ccccc4)c3)cc12`, the growth inhibition in test [1] was 81% (active); in test [4] it was 101% (active). In addition, the figures for the inhibition in test [2] and in test [3] were 47% and 5%, respectively. The outcome in test [5], in test [6], in test [7] and in test [8] was inactive.
Regarding `O=C(c1c(-c2[nH]c3ccccc3c2C(=O)C(F)(F)F)[nH]c2ccccc12)C(F)(F)F`, the growth inhibition in test [1] is 99% (active); in test [4], 97% (active). In addition, the inhibition in test [2] is 18%; in test [3], 3%. For the same molecule, the outcome in test [5], in test [6], in test [7] and in test [8] was inactive.
`CCN(CC)CCN(Cc1ccc(-c2ccc(Br)cc2)cc1)C(=O)Cn1c(CCc2cccc(F)c2F)nc(=O)c2ccccc21`: the growth inhibition in test [1] was 74% (active); in test [4], 98% (active). Moreover, the inhibition in test [2] was 37%; in test [3], 1%. The result in test [5], in test [6], in test [7] and in test [8] was inactive.
Turning to `Cc1ccccc1C1CCN(C2CCC(NC(=O)c3ccc(-c4cc(C(F)(F)F)nn4C)s3)CC2)CC1` (stereo not given), the figures for the growth inhibition in test [1] and in test [4] were 68% (active) and 98% (active), respectively. The inhibition in test [2] is 42%; in test [3] it was -2%. For the same molecule, the result in test [5], in test [6], in test [7] and in test [8] was inactive.
In the case of `Cc1nc(N=C(N)N)nc2cc3c(cc12)CCC3`, the growth inhibition was 58% (active) in test [1] and 90% (active) in test [4]. Also, the inhibition in test [2] is 17%; in test [3], 5%. For the same molecule, the result in test [5], in test [6], in test [7] and in test [8] was inactive.
Turning to `Cc1ccc(Cc2cnc(NCCSCc3ccc(CN4CCOCC4)o3)[nH]c2=O)cn1`, the growth inhibition in test [1] is -3%; in test [4] it was 95% (active). Moreover, the inhibition was 2% in test [2] and -4% in test [3]. For the same molecule, the result in test [5], in test [6], in test [7] and in test [8] was inactive.
With `Clc1ccccc1CN1CCC(NCc2cccc(-n3ccnc3)c2)CC1`, the growth inhibition is 43% in test [1] and 101% (active) in test [4]. Moreover, the inhibition in test [2] is 6%; in test [3], -3%. Further, the result in test [5], in test [6], in test [7] and in test [8] was inactive.
Consider `CCC1CN2CCc3c([nH]c4ccccc34)C2CC1CC1=NCCc2c1[nH]c1ccccc21` (stereo not given), for which the growth inhibition was 47% in test [1] and 100% (active) in test [4]. In addition, the inhibition in test [2] is 20%; in test [3], -8%. Further, the result in test [5], in test [6], in test [7] and in test [8] was inactive.
Take `O=C(Nc1ccccc1)N(Cc1ccc(-c2cccc(CNCc3ccc4c(c3)OCO4)c2)cc1)C1CCN(Cc2ccccc2)CC1`: the growth inhibition in test [1] was 65% (active); in test [4], 100% (active). In addition, the inhibition is 29% in test [2] and -1% in test [3]. Also, the result in test [5], in test [6], in test [7] and in test [8] was inactive.
As for `CCCC1N=C(N)N=C(N)N1c1ccc(C)c(C)c1` (stereo not given), the growth inhibition in test [1] was -2%; in test [4], 95% (active). The inhibition was 7% in test [2] and -3% in test [3]. The outcome in test [5], in test [6], in test [7] and in test [8] was inactive.
On to `COc1ccc(C=Cc2cc(N)c3ccccc3n2)cc1Br`, for which the growth inhibition in test [1] was 88% (active); in test [4], 101% (active). Moreover, the inhibition in test [2] was 55% (active); in test [3], 2%. Moreover, the result in test [5], in test [6], in test [7] and in test [8] was inactive.
On to `Cc1ccc(C)c(NC(=O)Nc2ccc(Nc3nc(C)cc(N4CCOCC4)n3)cc2)c1`, for which the growth inhibition in test [1] was 48%; in test [4], 98% (active). The inhibition in test [2] is 88% (active); in test [3], 0%. Besides, the outcome in test [5], in test [6], in test [7] and in test [8] was inactive.
Take `COc1cc2c(cc1OC)CN(CCCCNC(=O)c1ccc(NC(=O)c3cc(Cl)cc(Cl)c3)cc1)CC2`: the growth inhibition in test [1] was 75% (active); in test [4], 99% (active). The figures for the inhibition in test [2] and in test [3] were 19% and -6%, respectively. Moreover, the outcome in test [5], in test [6], in test [7] and in test [8] was inactive.
As to `CN1CCCc2cc(NC(=O)c3cc(-c4ccc(Cl)cc4)cs3)ccc2C1`, the growth inhibition is 34% in test [1] and 100% (active) in test [4]. The inhibition in test [2] was 15%; in test [3] it was 4%. Also, the outcome in test [5], in test [6], in test [7] and in test [8] was inactive.
As to `CSc1cccc(Nc2nc3ccc(S(=O)(=O)NCC(C)C)cc3n2C(C)C(C)C)c1` (stereo not given), the growth inhibition was 91% (active) in test [1] and 93% (active) in test [4]. Further, the inhibition in test [2] was 3%; in test [3], -2%. Further, the result in test [5], in test [6], in test [7] and in test [8] was inactive.
Take `CN(C)CCCNc1ncnc2c1[nH]c1ccc(Br)cc12`: the figures for the growth inhibition in test [1] and in test [4] were 19% and 100% (active), respectively. The inhibition in test [2] and in test [3] was 3% in each case. Further, the result in test [5], in test [6], in test [7] and in test [8] was inactive.
As to `CN1CCN(CCCNCc2cccc(-c3ccc(CNCCc4ccccc4)cc3)c2)CC1`, the growth inhibition is 20% in test [1] and 100% (active) in test [4]. Further, the inhibition in test [2] is 36%; in test [3], -9%. Also, the result in test [5], in test [6], in test [7] and in test [8] was inactive.

Values taken from PubChem BioAssay.
